IDE cell inh: human IDE inhibitors in live cells, primary screen, fluorescence polarization, HEK cells, FAbetaB substrate; FAbetaB cleavage; inhibition, % at 5.59 µM; actives 0.41% (n = 320,000); Insulin-degrading enzyme (Homo sapiens), P14735; AID 434962, 2010;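 active = percent inhibition above the average of all tested compounds plus 3 SD, set per screening campaign, cut at about 16% in these data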;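 note: IDE supplied by intact live HEK cells; FP after avidin binding of uncleaved biotin substrate so inhibition keeps polarization high; 0% = DMSO wells and 100% = 60 µM reference IDE inhibitor Ii1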
Myeloid diff 2: induction of myeloid progenitor differentiation, primary screen, cell-based, flow cytometry, MLPCN library; ER-HoxA9 myeloid progenitors, lysozyme-GFP differentiation; calls only at 10 µM; actives 1% (n = 360,000); AID 624256, 2012;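 active = normalized GFP-positive differentiation at or above the plate's own cutoff, the solvent-only control mean plus 3 SD; inconclusive = no clear call, values can overlap the other calls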;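 note: cells exposed to compound for four days before flow analysis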
CRFR2-BP ag: agonists of CRF-BP/CRF-R2 complex, primary screen, cell-based, HEK293, calcium dye fluorescence, uHTS. CRF-binding protein / CRF receptor 2 complex (human). calcium dye fluorescence (FLIPR); percent of saturating CRF peptide response. activation, % at 13.2 µM. actives 0.46% (n = 350,000). AID 588473, 2011;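 active = activation of at least 50%, plus an integration ratio under a set limit after plate pattern correction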;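 note: plate controls were neutral control wells without compound for no effect and CRF at EC100 for full effect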
CRFR2-BP antag: antagonists of CRF-BP/CRF-R2 complex, primary screen, cell-based, HEK293, calcium dye fluorescence, uHTS; CRF-induced calcium fluorescence; inhibition, % at 11.8 µM; actives 0.59% (n = 350,000); AID 588475, 2011;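 active = inhibition of the ligand-induced calcium signal above about 50% at the single tested concentration, limit read from the data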
TPT1 inhibitor: Candida albicans TPT1 enzyme inhibitors, primary screen, biochemical, fluorescence polarization; tRNA 2'-phosphotransferase TPT1 (Candida albicans SC5314); recombinant caTPT1, FP RNA substrate dephosphorylation; inhibition, % at 5 µM; actives 0.81% (n = 300,000);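 active = inhibition above the mean of all tested compounds plus 3 SD, set per screening campaign, cut at about 24% in these data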;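 note: plate controls were DMSO alone for no effect and ferristatin control at 100 nM for full effect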
IDE cell activ: human IDE activators in live cells, primary screen, fluorescence polarization, HEK cells, FAbeta-B substrate; Insulin-degrading enzyme (Homo sapiens), P14735; FAbeta-B cleavage; 0% vehicle, 100% cell-free pure enzyme wells; activation, % at 5.96 µM; actives 0.073% (n = 340,000); AID 493087, 2011;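 active = activation above the mean of all tested compounds plus 3 SD, set per screening campaign, cut at about 17% in these data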
An asterisk follows results filed as active; i = inactive; ? = inconclusive; · = no result given; + = active, no number; ! = not confirmed by another sample. Sampled rows, rich in hits. Any-hit rate of the full collection: about 2.6%.

SMILES | IDE cell inh | Myeloid diff 2 | CRFR2-BP ag | CRFR2-BP antag | TPT1 inhibitor | IDE cell activ
Nc1nnc(SCc2cc3c(cc2Cl)OCO3)s1 | 1 | i | -3 | 59* | -2 | 1
CC(C)(C)NC(=O)C(c1ccccn1)N(C(=O)C1CSC(=O)C1)c1ccc(F)cc1 (centres undefined) | -1 | i | -1 | -1 | 6 | -3
COc1ccc2ccccc2c1/C=N/NC(=O)c1ccc(C)nc1 | 1 | i | -2 | -2 | -3 | 2
COCC(C)n1c(-c2ccc3c(c2)NC(=O)CO3)csc1=Nc1ccc(OC(F)F)cc1 (centres undefined) | 2 | +! | 0 | -4 | 0 | 1
CCC1CCCCN1S(=O)(=O)c1ccc(S(=O)(=O)N2CCN(S(=O)(=O)CC)CC2)cc1 (centres undefined) | 6 | i | 4 | -14 | -3 | 18*
CCCN1Cc2cccc(C(=O)NCc3ccc4c(c3)OCO4)c2C1=O | 4 | i | -4 | 24 | 2 | -1
COc1ccc(-c2nn(CCC#N)cc2C(=O)Nc2cccc(C(=O)O)c2)cc1[N+](=O)[O-] | -13 | ? | 0 | 1 | -1 | 3
N#CC(C#N)=C1C=C2C=C(N3CCCCCC3)CCC2CC1 (centres undefined) | · | i | 216* | -170 | · | 47*
Cc1ccccc1N=C1Nc2ccccc2N[C@]12C[C@H]1CCC(=O)N3CC[C@@H](C2)[C@@H]13 | · | i | -1 | -5 | · | -2
CN1C(=O)C2(N=c3ccccc3=N2)c2ccccc21 | 1 | i | 0 | 68* | 1 | -1
N=C1/C(=C/c2ccc(-c3cccc(C(=O)O)c3)o2)C(=O)N=C2SC(CC(=O)N3CCOCC3)=NN12 | 4 | ? | 3 | -6 | 7 | -2
CCCCCCC(=O)NNC(=O)c1c(O)c2ccccc2n(CC)c1=O | -3 | i | 6 | -9 | -8 | 7
O=Nc1nc2ncccn2c1-c1ccccc1 | · | i | 7 | 58* | · | 0
CC(NC(=O)Nc1ccccc1O)(C(F)(F)F)C(F)(F)F | -3 | + | -3 | 13 | 8 | -2
COc1cc(OC)cc(C(=O)n2cnnc2N)c1 | 4 | i | -2 | 9 | -2 | 3
Oc1oc(-c2ccccc2)nc1C=Nc1ccccc1 | -1 | i | -1 | 1 | 3 | 3
CCc1nc2ccc(C(=O)NCCCN3CCCC3=O)cn2c1N(CC)C(C)=O | · | i | · | · | · | ·
COc1ccc(F)cc1S(=O)(=O)NCC(=O)NCc1cc(=O)n(C)c(=O)n1C | 8 | i | 0 | 76* | 0 | -3
COc1ccc(Cn2cc3c(-c4ccc(F)cc4)nnc-3c3cc(OC)c(OC)cc32)cc1 | 0 | + | 7 | 7 | 11 | 4
CC1CCC(NC(=O)Cn2cnc3sccc3c2=O)CC1 (centres undefined) | 0 | i | -1 | -1 | · | 1
COc1cccc(Cl)c1NC(=O)N1CCN(c2ccnc3cc(Cl)ccc23)CC1 | 26* | i | 0 | 6 | -2 | -31
Cc1ccc2oc(-c3ccc(NC(=O)c4ccncc4)cc3O)nc2c1 | -1 | + | -1 | 2 | -1 | -3
COc1ccc(CCNCc2cc(C)n(-c3ccc(OC)cc3)c2C)cc1 | 0 | i | 1 | 3 | 2 | -1
Cc1ccc([C@H]2C(C(=O)O)=CC[C@@H](c3ccc(C)cc3)N2S(=O)(=O)c2ccc(C)cc2)cc1 | 2 | i | -1 | 94* | · | 0
COCCNC(=O)C1(C)CCN(C(=O)c2ccc3ccccc3n2)C1 (centres undefined) | · | i | · | · | · | ·
SMILES | IDE cell inh | Myeloid diff 2 | CRFR2-BP ag | CRFR2-BP antag | TPT1 inhibitor | IDE cell activ
COc1ccccc1CNCC(O)(c1ccc(Cl)cc1)c1ccc(Cl)cc1 | 0 | + | 27 | -117 | -3 | 2
COc1ccc(CN2C(=NC(=O)C3CC3)SC3CS(=O)(=O)CC32)cc1OC (centres undefined) | 7 | + | 1 | -5 | 2 | -1
Cc1cc(NC(=O)c2cccs2)ccc1NC(=O)Cc1ccccc1 | 2 | i | -1 | 3 | -1 | 2
Cc1cccc(-c2nc(CS(=O)CC(=O)N3CC(C)CC(C)C3)c(C)o2)c1 (centres undefined) | 3 | i | -1 | 55* | 1 | 4
CC(C)Cn1c(=O)c(C(=O)Nc2ccncc2)c(O)c2ccccc21 | 2 | + | -1 | -32 | -1 | -2
O=C(O)CSc1cc(C(=O)c2cc(F)ccc2O)cn2c(=O)c3c(-c4ccccc4)csc3nc12 | 4 | i | 2 | 2 | 11 | -5
Cc1cc(NC(=O)CS(=O)(=O)c2cn(Cc3ccccc3Cl)c3ccccc23)no1 | -8 | + | -3 | 16 | 4 | -3
CSc1ncccc1C(=O)N(C)CC(=O)Nc1cccc(F)c1 | 3 | i | 0 | 100* | -1 | 3
COc1ccc(NC(=O)c2nc(S(=O)(=O)Cc3cccc(C)c3)ncc2Cl)c(OC)c1 | -2 | ? | 1 | 31 | 4 | 8
COc1ccc(CC(=O)Nc2cccc(S(=O)(=O)N3CCCCCC3)c2)cc1OC | 1 | + | 1 | -5 | -1 | 0
O=C(Nc1ccccn1)C1CCN(S(=O)(=O)c2ccc3ccccc3c2)CC1 | · | i | 0 | 59* | · | -2
C=CCc1cccc2ccc(=O)oc12 | 3 | + | -2 | 1 | -1 | -1
C[C@H](NC(=O)N1CCC(Cc2ccccc2)CC1)C(=O)O | 3 | i | 5 | -4 | -2 | 2
COC(=O)c1ccc(-c2n[nH]c(=O)c3ccccc23)cc1 | 8 | i | 0 | -10 | -4 | -3
Cn1cccc1/C=N/n1c(-c2ccco2)n[nH]c1=S | -2 | i | 2 | -7 | -2 | 2
C=CCSc1nc(N)c(C#N)c(-c2ccc(C)cc2)c1C#N | 2 | + | -1 | 47 | -2 | 2
CN(CCC#N)S(=O)(=O)c1ccc2[nH]cc(C(=O)NCCc3ccccc3)c(=O)c2c1 | 7 | i | 0 | -7 | 1 | 9
Cc1ccc(S(=O)(=O)N2CCCCC2)cc1NC(=O)Cn1ncc(Cl)c(Cl)c1=O | 2 | ? | 0 | -9 | · | 2
Cc1nc(C(F)(F)F)nc(Nc2ccc(Br)cc2)c1C#N | 1 | i | -1 | -15 | -5 | 5
O=C1c2ccccc2S(=O)(=O)c2cc(C(=O)N(c3ccccn3)c3ccccn3)ccc21 | 4 | i | 173* | -58 | 0 | 2
CCOc1cccc(CN2CCCC(N3CCc4cc(OC)c(OC)cc4C3)C2)c1O (centres undefined) | -4 | i | -1 | -2 | 3 | 3
CCCCCOc1ccc(C(=O)CCC(=O)Nc2ccc(NC(C)=O)cc2)cc1 | -1 | i | -1 | -3 | -4 | 4

Bioassay records (PubChem BioAssay)
